For 103 compounds, INHIBITION results are on record in ChEMBL document CHEMBL4513216, “Probing the Open Global Health Chemical Diversity Library for Multistage-Active Starting Points for Next-Generation Antimalarials” (ACS Infect Dis, 2020).

Out of some 69,000 compounds screened, about 8,600 (12%) showed an effect of 50% or more. What follows is part of a selection rich in strong results, with near analogues and random picks from the rest.

This test concerns Plasmodium berghei. In words: Screen against P. berghei liver stage (PbLuc), transformed with Luciferase, at 10uM. It counts as functional, HepG2. The following applies: tested at 10 uM.
Take `COCC(=O)N1CCc2cccc(S(=O)(=O)N3CCN(C)CC3)c2C1`: the INHIBITION was 8.51%.
The figure for `O=C(CC1CCC1)N1CCCC(CO)(CC2CC2)C1` (stereo not drawn) is 22.1%; for `CCn1nc(C)c(CCNC(=O)C2CCCN(C(=O)COC)C2)c1C` (stereo not drawn) it is -13.6%.
For `CNc1ncc(CN(C)c2ncnc3onc(C)c23)cn1` the value was 62.9%.
For `O=C(C1COc2ccccc2O1)N1Cc2cnn(CCO)c2C1` (stereo not drawn) the value was 13.7%; for `CCOc1ccccc1CC(=O)N1CCCC(c2ncc[nH]2)C1` (stereo not drawn), 19.7%; for `Cc1nc(CCNC(=O)NCC(c2ccco2)N(C)C)cs1` (stereo not drawn), 55.6%.
In the case of `Cc1cccc(CN(Cn2nc(C)c3c(C)onc3c2=O)C2CC2)c1`, the INHIBITION turned out to be -18.9%.
For `CC(CCc1ccccc1)NC(=O)CN1CCOCC1` (stereo not drawn) the value was 20.8%.
The figure for `Cc1cc(NC(=O)c2ccc(Br)cc2F)n(C)n1` is -77%; for `Cc1cccc2cc(CO)c(N3Cc4cnc(C(C)(C)C)nc4C3)nc12` it is 91.2%.
Turning to `Cc1nn(C)c2ncc(CN3CCN(c4ncccn4)CC3)cc12`, the INHIBITION is 7.3%.
The figure for `O=C(NCc1cccs1)[C@H]1CO[C@H]2CCN(C3CCCC3)C[C@H]2C1` is 17.7%; for `O=C(c1cc(-c2ccccc2)nc2onc(C3CC3)c12)N1CC[C@H](O)C1` it is 73%; for `O=C(CCC1CCN(C2Cc3ccccc3C2)CC1)NCC1CCCO1` (stereo not drawn) it is 25.8%.
For `CS(=O)(=O)NCC1CCCN(C(=O)CCCc2ccccc2)C1` (stereo not drawn) the value was -0.18%.
For `O=C(Cc1ccc2c(c1)OCCCO2)Nc1nnn[nH]1` the value was -5.38%; for `CC(C)OCCCNC(=O)CS(=O)(=O)Cc1ccc(Cl)cc1`, 9.64%.
Consider `CC(C)(C)OC(=O)N1CCCN1C(=O)c1cccc2cc[nH]c12`, for which the INHIBITION was determined as 56.5%.
The figure for `c1ccc(CN2CCCn3nnc(CNc4ncccn4)c3C2)nc1` is -18.4%; for `COc1cccc(CC(=O)N2CCCC2c2nc(C)c(C)c(O)n2)c1` (stereo not drawn) it is 50.8%.
For `COCCN1CCOCC2(C1)CN(C(=O)c1conc1C)CCO2` (stereo not drawn) the value was 53.4%; for `C=C(C)COc1ccccc1CNC(CC)c1ccnn1C` (stereo not drawn), 36.7%; for `Cc1nc(N)sc1C(=O)N[C@H]1CN(CCO)C[C@@H]1C1CC1`, 12%.
Take `CN1C(=O)[C@@H]2CC[C@H]1CN(S(=O)(=O)c1ccc(Cl)cc1Cl)C2`: the INHIBITION stood at 24.3%.
For `CC(=O)NCCNC(=O)C1(N2CCCCC2)Cc2ccccc2C1` the value was -46.4%; for `CCc1nnc(CN(C)C2CCCN(Cc3noc(C4CC4)n3)C2)o1` (stereo not drawn), 27.8%.
With `Cc1nn(C)cc1CN(Cc1ccccn1)Cc1ccccc1Cl`, the INHIBITION came to 48%.
For `Cc1nccc(N[C@H]2CN(CCS(C)(=O)=O)C[C@@H]2C2CC2)n1` the value was 39.3%.
Turning to `COc1ncccc1CNC1CCc2c(ccc(=O)n2CC2CC2)C1` (stereo not drawn), the INHIBITION amounted to 55.7%.
For the compound `CN(Cc1cc(C2CC2)[nH]n1)C(=O)c1cnn2ccn(C)c12`, the INHIBITION is 14.9%.
For `CCCc1nc(CN2CCN(CC(O)c3ccccc3)CC2)no1` (stereo not drawn) the value was 34.5%; for `Cn1cc(C2CC(=O)NC23CCN(Cc2cccc(F)c2)CC3)cn1` (stereo not drawn), -1.36%; for `CC(O)CNC(=O)NCc1cccnc1OC1CCCC1` (stereo not drawn), 22.7%.
For `Cc1cccc2c(CCNC(=O)[C@H](N)c3ccccc3)c[nH]c12` the value was 61.1%; for `COCCN(C/C=C/c1ccccc1)Cc1ccccn1`, 27.8%.
The figure for `CC(C)NC(=O)c1nnc2ccc(N3CCOCC3)cc2n1` is -3.11%.
As for `CCCN1CCN(Cc2cccc(OCC(N)=O)c2)[C@H]2CS(=O)(=O)C[C@H]21`, the INHIBITION is 36.8%.
The figure for `CC(NC(=O)OC(C)(C)C)c1nnc(S(=O)(=O)Cc2ccccc2Cl)o1` (stereo not drawn) is 21.5%; for `COCCCC1(CO)CCCN(CCOC)C1` (stereo not drawn) it is -6.88%; for `COc1cc(C(=O)N2CCCC2c2noc(C(C)C)n2)on1` (stereo not drawn) it is -2.143%.
The figure for `CN(C)C(=O)N1CCN(C(=O)c2ccccc2)CC2(CNC(=O)C2)C1` (stereo not drawn) is -0.804%.
In the case of `O=C(CO)N1CCC(CCc2ccnc(Nc3cnccn3)c2)CC1`, the INHIBITION was 36%.
Consider `CC(=O)N1CCC(N[C@@H]2CC[C@@H]2NS(=O)(=O)c2cccnc2)CC1`, for which the INHIBITION came out at 46.9%.
As to `Cc1cc(NC(=O)CN2CCCC2c2c(C)nn(C)c2Cl)on1` (stereo not drawn), the INHIBITION turned out to be -27.9%.
The figure for `CCS(=O)(=O)N1Cc2ccccc2CC1C(=O)OCc1c(C)noc1C` (stereo not drawn) is -16.3%; for `COc1ccc(-c2cc3nc(CCNC(=O)CN(C)C)nn3cn2)cc1` it is 19.4%.
The figure for `CC(NC(N)=O)C(=O)N(C)CCCc1cc(-c2ccccc2)no1` (stereo not drawn) is 0.375%.
`Cc1cnn(CCC(=O)N2CCCC(c3ccn[nH]3)C2)c1` (stereo not drawn): the INHIBITION stood at -19.4%.
`Cc1ccccc1CN(C)C(=O)CN1CCOC(Cn2cccn2)C1` (stereo not drawn): the INHIBITION is -4.16%.
On to `CC(C)NC(=O)[C@H]1C[C@H]2CN(C(=O)NC(C)C)C[C@@H]1O2`, for which the INHIBITION was determined as 24%.
For the compound `COCCS(=O)(=O)Cc1csc(NC(C)=O)n1`, the INHIBITION is listed as 21.8%.
With `Cc1cc(C)c(CNC(=O)NCCC2CCCO2)c(=O)[nH]1` (stereo not drawn), the INHIBITION is recorded as 1.82%.
For `Cc1nnc(CCNC(=O)[C@H]2CNC[C@@H](C(=O)N3CCCC3)C2)s1`, the INHIBITION is reported as -5.08%.
As to `O=C1CO[C@H]2CN(Cc3cccc4[nH]ccc34)C[C@@H]2N1C1CCOCC1`, the INHIBITION stood at 26.8%.
The figure for `Cc1nccn1CC(=O)N1CC(Cc2nccc3ccn(C)c23)C1` is 34%; for `CN(C)[C@@H]1CCN(S(=O)(=O)C2CC2)[C@H]1Cc1ccccc1` it is 27.5%.
As to `CN(C)C(=O)CN1CCC2(CCCN(Cc3ccsc3)C2)C1=O` (stereo not drawn), the INHIBITION was 18.6%.
For `Cc1csc(CN2CC[C@H]3O[C@H](C(=O)Nc4cccnc4)CC[C@H]32)n1` the value was 81.5%; for `Cc1nc(N2CCCC2)ccc1NCc1ccccn1`, 42.3%.
The figure for `CC(=O)c1ccc(N2CCCC(CO)(Cc3ccccc3F)C2)nc1` (stereo not drawn) is 50.3%.
For `Cc1oc(C(=O)O)cc1S(=O)(=O)Nc1ccc(Br)cc1Cl` the value was -18.8%; for `COc1nccc(N2CC[C@@H](N3CCN(C)CC3)[C@H](O)C2)c1C#N`, -3.77%.
On to `CC(C)Cc1cc(NC(=O)c2ccccn2)n(C)n1`, for which the INHIBITION is given as 37.4%.
For `CN(C)CCCNC(=O)c1nnsc1-c1ccccc1` the value was 15.9%; for `CCc1c(C)nc(-n2nc(-c3cccs3)cc2N)[nH]c1=O`, -90.8%.
The figure for `CN1C[C@@H]2CN(C(=O)C3CCOC3)C[C@@H]2C1=O` (stereo partly drawn) is 33%; for `CC(=O)N1CCc2ccc(S(=O)(=O)N3CCCCC3C)cc21` (stereo not drawn) it is -0.178%; for `CCCn1nc2c(cc1=O)CN(CCS(C)(=O)=O)CC2` it is 70.1%.
For `CC(C)(C)n1ncc2c1CCCC2NCc1ccc2ncccc2c1` (stereo not drawn) the value was 72.8%; for `CSCCC(=O)N1CCCC1c1nnc2n1CCCCC2` (stereo not drawn), 54.3%; for `Cc1ccc(NC2CCN(C(=O)c3ccc(Cl)o3)CC2)nn1`, -33.5%.
On to `CCc1cnc2c(c1NCc1cccc(OC)c1)c(=O)n(C)c(=O)n2C`, for which the INHIBITION came out at 55.3%.
The figure for `COc1ccccc1C(C)CC(=O)N1CCCS1(=O)=O` (stereo not drawn) is -6.7%; for `Cc1cc(NCCO)nc(-c2ccccc2O)n1` it is -16%.
For `CNC(=O)[C@@H](c1ccccc1F)N1CCC[C@H]1C(=O)NC1CCOCC1` the value was -27.5%; for `Cc1nnc(CN(C)C2CCCN(Cc3noc(C4CC4)n3)C2)o1` (stereo not drawn), 27.8%; for `CC(=O)N1CCCC1c1nnn2cc(Nc3ccccc3)ccc12` (stereo not drawn), 2.41%.
For `CC(=O)Nc1nc(-c2ccc(F)cc2)c[nH]1` the value was 63.6%; for `CC(C)c1nnc(CN2CCC3(CC2)Nc2ccccc2NC3=O)o1`, -20.7%; for `CCSc1ncc(CN2CCN(c3nc(C)ncc3C)CC2)cn1`, 56.6%.
For the compound `c1csc(-c2noc(CNC3CCc4ncnn4C3)n2)c1` (stereo not drawn), the INHIBITION was found to be 0.65%.
With `CS(=O)(=O)c1ccccc1N[C@@H]1c2ccccc2C[C@@H]1O`, the INHIBITION is given as 67.5%.
`CCOC(=O)CNC(=O)N1CCN(c2ncccn2)CC1`: the INHIBITION came to 63.5%.
Consider `CN(Cc1ccc(N2CCOCC2)cc1)Cc1noc(C(C)(C)C)n1`, for which the INHIBITION is listed as -8.51%.
Consider `CCn1c(CNCC2CCCN2c2cccnn2)nc2ccccc21` (stereo not drawn), for which the INHIBITION is recorded as -0.113%.
The figure for `COc1ccc2[nH]c3c(N(C)CC4OCCO4)ncnc3c2c1` is -112%; for `O=C(NC1CC1)[C@@H]1CCO[C@@H]2CCN(C3CCOCC3)C[C@@H]21` it is 26.8%; for `Fc1cnc(N2CCCC3(COCCN(c4nccs4)C3)C2)nc1` (stereo not drawn) it is 29.4%.
For `CN(C)S(=O)(=O)N1CCCC1c1cccc(-n2ccnc2)n1` (stereo not drawn) the value was 33.7%; for `Cc1nc(C)c(C)c(N2CCC(NCCOc3ccccc3)CC2)n1`, 77.8%.
As for `CNc1ncccc1CN1CCN(C)CC(C(=O)N(C)C)C1` (stereo not drawn), the INHIBITION was 0.696%.
Regarding `COCCN1CCN(Cc2noc(C3CC3)n2)CC1C` (stereo not drawn), the INHIBITION is reported as 20.1%.
For `O=C(Nc1nnc[nH]1)C(c1cccc(F)c1)N1CCOCC1` (stereo not drawn) the value was 52.6%.
The figure for `Cc1nc(NC2CCCC2)c2c(n1)c(C)nn2C` is 41.5%.
For `CCN(Cc1ccoc1)C(=O)NC1CCN(C(=O)OC(C)(C)C)C1` (stereo not drawn) the value was 1.93%; for `CCC(=O)NCc1ccc(N2CCCCC2)cc1`, -0.578%; for `Cc1noc(C)c1CN1CCC2(CC1)CCN(C(=O)c1cscn1)C2`, 40.8%.
Take `Cn1nc(C2CCCN2)c2c(C(=O)NC3CC3)cc(C3CC3)nc21` (stereo not drawn): the INHIBITION is recorded as 40%.
For `CNC(=O)[C@@H]1COC[C@H]2CN(C(=O)c3ccc(OC)cc3)C[C@H]21` the value was -2.03%; for `O=C(c1ccncc1)N1CCc2c(COCC3CC3)cncc2C1`, -1.55%.
The figure for `Cc1ccc(CN(Cc2cccnc2)C2CC(C)(C)NC(C)(C)C2)s1` is 42.1%; for `CCOc1cc(C(=O)N2CCCC(c3nc(C)c(C)s3)C2)ccn1` (stereo not drawn) it is 48.4%.
